The record followed here is ChEMBL document CHEMBL1961873, “Compounds: GSK PKIS; Assays: Nanosyn kinase panel” (2012).

In assay [1] the test system is Epidermal growth factor receptor (Homo sapiens), P00533 [T790M]. As to conditions: at 1 µM.
Assay [2] has as its system Epidermal growth factor receptor (Homo sapiens), P00533 [L858R,T790M]. Conditions: at 0.1 µM.
The test system is the same in assay [3]. Conditions: at 1 µM.
Assay [4] deals with Ephrin type-A receptor 2 (Homo sapiens) (UniProt P29317). Conditions: at 0.1 µM.
For assay [5] the target is unchanged. As to conditions: at 1 µM.
The target of assay [6] is T1, Ephrin type-A receptor 3 (Homo sapiens) (UniProt P29320).
T1 sequence (whole entry): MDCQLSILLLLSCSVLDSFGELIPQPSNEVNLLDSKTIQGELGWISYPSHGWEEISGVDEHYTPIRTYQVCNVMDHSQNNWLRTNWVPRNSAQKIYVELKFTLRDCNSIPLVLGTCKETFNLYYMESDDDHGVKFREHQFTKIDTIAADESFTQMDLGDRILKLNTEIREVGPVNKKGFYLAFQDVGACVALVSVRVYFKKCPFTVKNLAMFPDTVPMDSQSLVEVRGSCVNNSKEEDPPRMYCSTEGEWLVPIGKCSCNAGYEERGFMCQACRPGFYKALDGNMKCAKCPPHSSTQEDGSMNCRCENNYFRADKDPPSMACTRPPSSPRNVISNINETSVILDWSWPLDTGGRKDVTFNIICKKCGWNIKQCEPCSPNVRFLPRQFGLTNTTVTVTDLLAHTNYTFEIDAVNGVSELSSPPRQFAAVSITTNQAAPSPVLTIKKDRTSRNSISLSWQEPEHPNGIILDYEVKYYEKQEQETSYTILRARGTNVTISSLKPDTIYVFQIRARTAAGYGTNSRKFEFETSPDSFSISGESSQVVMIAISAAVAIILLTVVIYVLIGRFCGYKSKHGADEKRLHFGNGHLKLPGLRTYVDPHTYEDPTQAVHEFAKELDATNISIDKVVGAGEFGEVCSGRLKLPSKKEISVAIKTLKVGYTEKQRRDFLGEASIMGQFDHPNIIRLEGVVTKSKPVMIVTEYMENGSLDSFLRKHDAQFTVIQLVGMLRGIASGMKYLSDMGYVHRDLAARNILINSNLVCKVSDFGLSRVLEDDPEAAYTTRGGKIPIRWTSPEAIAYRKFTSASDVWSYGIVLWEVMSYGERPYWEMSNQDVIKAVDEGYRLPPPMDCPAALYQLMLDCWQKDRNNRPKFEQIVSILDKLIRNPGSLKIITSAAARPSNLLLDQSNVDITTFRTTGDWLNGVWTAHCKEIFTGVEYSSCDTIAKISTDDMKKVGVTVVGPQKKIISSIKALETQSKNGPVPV
As to conditions: at 0.1 µM.

For assay [7], the target named is T1, Ephrin type-A receptor 3 (Homo sapiens). As to conditions: at 1 µM.
Assay [8] has as its target Ephrin type-A receptor 4 (Homo sapiens) (UniProt P54764). Conditions: at 0.1 µM.
The target is the same in assay [9]. As to conditions: at 1 µM.
The target of assay [10] is T2, Ephrin type-B receptor 2 (Homo sapiens) (UniProt P29323).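 Further: reported as mean inhibition of EPHB2, from the GSK PKIS dataset.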
T2 sequence (whole entry): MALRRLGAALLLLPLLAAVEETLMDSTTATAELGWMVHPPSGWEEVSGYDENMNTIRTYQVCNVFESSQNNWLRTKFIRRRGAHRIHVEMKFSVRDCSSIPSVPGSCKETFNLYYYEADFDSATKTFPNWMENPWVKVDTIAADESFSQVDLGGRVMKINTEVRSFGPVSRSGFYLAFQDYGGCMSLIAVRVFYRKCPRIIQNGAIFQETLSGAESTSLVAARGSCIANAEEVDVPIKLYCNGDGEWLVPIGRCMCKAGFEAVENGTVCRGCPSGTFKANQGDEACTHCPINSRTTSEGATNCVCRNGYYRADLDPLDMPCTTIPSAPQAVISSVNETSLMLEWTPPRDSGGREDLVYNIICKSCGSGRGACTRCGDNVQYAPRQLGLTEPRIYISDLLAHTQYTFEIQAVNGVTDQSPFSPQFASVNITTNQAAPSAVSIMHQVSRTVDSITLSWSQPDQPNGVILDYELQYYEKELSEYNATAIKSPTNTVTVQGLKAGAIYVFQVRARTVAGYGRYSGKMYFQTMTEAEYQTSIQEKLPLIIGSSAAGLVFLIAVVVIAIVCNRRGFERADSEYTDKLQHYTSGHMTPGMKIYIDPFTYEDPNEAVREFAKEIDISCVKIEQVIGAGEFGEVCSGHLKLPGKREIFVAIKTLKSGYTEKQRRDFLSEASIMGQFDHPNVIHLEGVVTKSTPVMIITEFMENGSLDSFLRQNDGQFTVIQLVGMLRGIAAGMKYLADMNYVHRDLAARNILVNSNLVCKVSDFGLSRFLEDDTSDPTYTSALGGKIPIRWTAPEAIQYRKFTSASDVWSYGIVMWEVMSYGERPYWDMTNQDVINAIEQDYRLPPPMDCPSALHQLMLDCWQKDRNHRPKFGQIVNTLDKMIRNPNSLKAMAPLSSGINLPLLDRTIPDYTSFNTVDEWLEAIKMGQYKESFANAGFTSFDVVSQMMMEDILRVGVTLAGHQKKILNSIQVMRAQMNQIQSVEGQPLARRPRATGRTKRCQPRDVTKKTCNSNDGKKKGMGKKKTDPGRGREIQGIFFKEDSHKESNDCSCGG
Conditions: at 0.1 µM.

Sequence of Ephrin type-A receptor 4 (Homo sapiens) (P54764 whole entry): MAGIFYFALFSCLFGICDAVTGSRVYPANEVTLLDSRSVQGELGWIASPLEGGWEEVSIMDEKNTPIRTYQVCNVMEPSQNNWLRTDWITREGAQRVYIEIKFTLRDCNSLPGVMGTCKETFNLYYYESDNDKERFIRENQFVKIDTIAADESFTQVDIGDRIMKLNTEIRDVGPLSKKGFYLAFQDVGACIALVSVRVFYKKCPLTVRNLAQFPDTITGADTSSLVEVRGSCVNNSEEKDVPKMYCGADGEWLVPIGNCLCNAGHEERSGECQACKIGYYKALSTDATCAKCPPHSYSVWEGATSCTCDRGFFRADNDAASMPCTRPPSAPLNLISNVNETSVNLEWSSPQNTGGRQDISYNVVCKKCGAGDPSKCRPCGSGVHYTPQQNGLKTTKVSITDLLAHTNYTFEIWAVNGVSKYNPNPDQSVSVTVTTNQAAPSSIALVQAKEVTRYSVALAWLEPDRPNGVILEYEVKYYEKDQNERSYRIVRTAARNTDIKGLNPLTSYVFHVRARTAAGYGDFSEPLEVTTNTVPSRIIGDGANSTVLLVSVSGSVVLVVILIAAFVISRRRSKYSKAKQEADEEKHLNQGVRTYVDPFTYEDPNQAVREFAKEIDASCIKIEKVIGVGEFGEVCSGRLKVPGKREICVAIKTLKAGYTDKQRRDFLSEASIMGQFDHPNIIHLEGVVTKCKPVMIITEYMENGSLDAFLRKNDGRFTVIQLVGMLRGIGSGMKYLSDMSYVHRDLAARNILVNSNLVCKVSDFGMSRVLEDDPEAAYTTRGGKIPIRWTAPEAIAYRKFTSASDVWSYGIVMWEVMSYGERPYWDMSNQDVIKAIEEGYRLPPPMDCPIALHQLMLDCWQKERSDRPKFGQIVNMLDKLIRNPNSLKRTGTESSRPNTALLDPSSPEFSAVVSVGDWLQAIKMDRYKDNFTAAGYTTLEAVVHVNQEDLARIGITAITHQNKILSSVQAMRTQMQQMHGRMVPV
Sequence of Ephrin type-A receptor 2 (Homo sapiens) (P29317 whole entry): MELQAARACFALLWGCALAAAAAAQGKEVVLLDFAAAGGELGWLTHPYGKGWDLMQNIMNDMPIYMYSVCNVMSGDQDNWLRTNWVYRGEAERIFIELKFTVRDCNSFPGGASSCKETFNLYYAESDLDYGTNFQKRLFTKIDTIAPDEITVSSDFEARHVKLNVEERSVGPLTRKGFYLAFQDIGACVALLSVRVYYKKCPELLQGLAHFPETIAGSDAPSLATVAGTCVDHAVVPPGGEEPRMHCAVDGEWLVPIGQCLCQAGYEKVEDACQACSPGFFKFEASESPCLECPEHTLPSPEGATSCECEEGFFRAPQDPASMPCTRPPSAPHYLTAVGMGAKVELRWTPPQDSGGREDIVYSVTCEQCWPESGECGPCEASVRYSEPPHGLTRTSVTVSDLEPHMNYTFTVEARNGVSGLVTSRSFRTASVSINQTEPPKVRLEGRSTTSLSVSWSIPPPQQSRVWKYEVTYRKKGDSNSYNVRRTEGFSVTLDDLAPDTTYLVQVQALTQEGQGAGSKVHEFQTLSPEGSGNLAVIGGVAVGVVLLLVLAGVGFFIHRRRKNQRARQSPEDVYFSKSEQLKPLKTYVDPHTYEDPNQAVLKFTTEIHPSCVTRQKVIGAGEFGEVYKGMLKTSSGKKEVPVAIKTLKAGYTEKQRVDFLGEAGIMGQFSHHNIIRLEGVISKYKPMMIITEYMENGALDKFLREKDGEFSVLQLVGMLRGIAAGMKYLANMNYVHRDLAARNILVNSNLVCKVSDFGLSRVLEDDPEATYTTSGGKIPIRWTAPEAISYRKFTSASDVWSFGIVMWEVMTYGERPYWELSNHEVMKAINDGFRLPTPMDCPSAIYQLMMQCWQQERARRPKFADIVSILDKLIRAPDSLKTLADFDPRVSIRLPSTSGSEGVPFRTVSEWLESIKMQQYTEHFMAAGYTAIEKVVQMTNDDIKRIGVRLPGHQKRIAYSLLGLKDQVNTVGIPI
Sequence of Epidermal growth factor receptor (Homo sapiens), P00533 [T790M] (P00533 whole entry T790M): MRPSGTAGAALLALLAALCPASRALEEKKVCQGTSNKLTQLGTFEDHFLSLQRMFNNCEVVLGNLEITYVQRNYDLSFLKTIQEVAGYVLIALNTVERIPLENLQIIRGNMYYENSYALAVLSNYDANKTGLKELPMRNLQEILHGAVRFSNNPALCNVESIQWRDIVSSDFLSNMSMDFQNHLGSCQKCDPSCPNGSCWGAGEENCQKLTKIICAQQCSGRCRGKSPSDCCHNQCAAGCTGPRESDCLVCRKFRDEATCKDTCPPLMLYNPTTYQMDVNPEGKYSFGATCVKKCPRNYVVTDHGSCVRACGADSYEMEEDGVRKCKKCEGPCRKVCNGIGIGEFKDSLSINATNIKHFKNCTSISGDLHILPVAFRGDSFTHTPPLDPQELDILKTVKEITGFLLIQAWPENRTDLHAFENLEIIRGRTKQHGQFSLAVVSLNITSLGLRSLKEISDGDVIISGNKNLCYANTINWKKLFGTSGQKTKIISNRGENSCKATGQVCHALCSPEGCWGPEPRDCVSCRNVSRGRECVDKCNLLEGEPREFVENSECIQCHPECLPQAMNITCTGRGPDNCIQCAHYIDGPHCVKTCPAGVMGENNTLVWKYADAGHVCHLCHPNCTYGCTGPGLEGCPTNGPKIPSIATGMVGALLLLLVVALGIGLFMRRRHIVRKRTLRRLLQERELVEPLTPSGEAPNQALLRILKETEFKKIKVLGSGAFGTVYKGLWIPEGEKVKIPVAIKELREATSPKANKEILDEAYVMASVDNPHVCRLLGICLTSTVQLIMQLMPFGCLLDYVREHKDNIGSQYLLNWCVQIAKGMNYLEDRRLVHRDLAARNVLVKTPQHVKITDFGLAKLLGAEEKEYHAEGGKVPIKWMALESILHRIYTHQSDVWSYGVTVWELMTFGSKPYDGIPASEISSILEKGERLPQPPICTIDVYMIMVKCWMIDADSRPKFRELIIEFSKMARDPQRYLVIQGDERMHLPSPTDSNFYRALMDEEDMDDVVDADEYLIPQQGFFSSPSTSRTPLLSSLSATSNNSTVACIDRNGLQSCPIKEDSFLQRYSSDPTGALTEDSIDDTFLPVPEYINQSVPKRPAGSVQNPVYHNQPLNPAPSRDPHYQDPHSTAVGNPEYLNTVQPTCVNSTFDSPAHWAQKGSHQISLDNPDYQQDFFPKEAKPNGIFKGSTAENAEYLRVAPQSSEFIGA
Sequence of Epidermal growth factor receptor (Homo sapiens), P00533 [L858R,T790M] (P00533 whole entry T790M/L858R, looked up): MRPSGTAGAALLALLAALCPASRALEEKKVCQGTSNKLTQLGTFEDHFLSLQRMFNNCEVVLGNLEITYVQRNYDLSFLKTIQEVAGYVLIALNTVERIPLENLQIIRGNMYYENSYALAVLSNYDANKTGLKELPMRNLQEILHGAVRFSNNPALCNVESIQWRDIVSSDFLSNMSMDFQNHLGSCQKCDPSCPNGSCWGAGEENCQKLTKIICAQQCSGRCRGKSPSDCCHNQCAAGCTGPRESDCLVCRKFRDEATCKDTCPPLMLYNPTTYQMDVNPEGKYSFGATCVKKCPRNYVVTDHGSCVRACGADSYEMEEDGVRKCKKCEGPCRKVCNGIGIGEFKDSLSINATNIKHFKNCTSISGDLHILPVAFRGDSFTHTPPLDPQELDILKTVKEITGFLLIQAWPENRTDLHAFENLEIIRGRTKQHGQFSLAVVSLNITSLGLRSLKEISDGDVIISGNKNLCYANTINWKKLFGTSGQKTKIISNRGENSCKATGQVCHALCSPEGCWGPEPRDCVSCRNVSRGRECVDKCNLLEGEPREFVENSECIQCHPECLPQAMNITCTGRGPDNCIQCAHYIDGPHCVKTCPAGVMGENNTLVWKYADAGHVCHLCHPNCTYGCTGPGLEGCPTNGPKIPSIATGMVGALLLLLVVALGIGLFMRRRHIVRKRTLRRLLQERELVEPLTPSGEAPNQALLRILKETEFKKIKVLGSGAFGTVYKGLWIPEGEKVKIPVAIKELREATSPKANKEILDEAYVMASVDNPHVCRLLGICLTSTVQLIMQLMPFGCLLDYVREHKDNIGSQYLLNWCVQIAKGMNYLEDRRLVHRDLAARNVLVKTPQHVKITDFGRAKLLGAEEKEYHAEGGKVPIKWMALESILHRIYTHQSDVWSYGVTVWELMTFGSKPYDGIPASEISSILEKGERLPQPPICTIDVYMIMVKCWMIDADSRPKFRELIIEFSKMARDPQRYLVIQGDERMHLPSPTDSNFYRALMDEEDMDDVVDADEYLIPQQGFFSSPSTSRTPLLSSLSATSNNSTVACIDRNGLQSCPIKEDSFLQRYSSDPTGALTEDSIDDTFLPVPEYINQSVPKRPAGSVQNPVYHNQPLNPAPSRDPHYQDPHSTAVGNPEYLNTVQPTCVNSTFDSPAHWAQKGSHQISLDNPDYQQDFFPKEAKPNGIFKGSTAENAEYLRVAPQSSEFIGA

The inhibition is the relative decrease from the control value, in per cent. Take `CCc1nn2ncccc2c1-c1ccnc(NC2CC2)n1`: the inhibition in assay [1] is 1.56%; in [2], -2.33%; in [3], 0.76%; in [4], 0.52%; in assay [5], 0.58%; in [6], 2.4%. For the same compound, the inhibition was 3.87% in assay [7], 4.8% in assay [8], 8.02% in assay [9] and -1.23% in [10].
Take `CS(=O)(=O)CCNCc1coc(-c2ccc3ncnc(Nc4ccc(OCc5ccccc5)cc4)c3c2)c1`: the inhibition in assay [1] is 10.3%; in assay [2], -2.4%; in assay [3] it was 4.59%; in assay [4] it was 2.56%; in assay [5], 0.15%; in [6], 7.79%. In addition, the inhibition in assay [7] came out at 5.01%; in assay [8] it was 8.01%; in [9], 5.86%; in assay [10], 3.86%.
On to `COc1cc(/C=N/Nc2ncnc3[nH]ncc23)ccc1O`, for which the inhibition in assay [1] was 4.2%; in assay [2], -0.56%; in [3], 5.5%; in assay [4] it was 6.02%; in [5], 21%; in assay [6], 5.55%. Besides, the inhibition in assay [7] amounted to 16.5%; in assay [8] it was 14.9%; in assay [9] it was 55.3%; in [10], 11.7%.
For `CCCN(CCS(C)(=O)=O)Cc1ccc(-c2ccc3ncnc(Nc4ccc(OCc5cccc(F)c5)c(Cl)c4)c3c2)o1`, the inhibition in assay [1] is 8.75%; in [2] it was -1%; in [3] it was 3.75%; in assay [4], -2.13%; in [5] it was -0.4%; in [6] it was 2.56%. Further, the inhibition turned out to be 2.25% in assay [7], 5.97% in assay [8], 5.71% in [9] and 4.71% in [10].
Take `CC(C)(CO)CNC(=O)c1ccc2c(c1)/C(=N/Nc1ccc(S(N)(=O)=O)cc1)C(=O)N2`: the inhibition in [1] was -0.95%; in assay [2], -1.33%; in assay [3] it was -1.42%; in [4], -2.4%; in assay [5] it was -2.69%; in assay [6], -0.22%. The inhibition in assay [7] was 1.81%; in assay [8], -0.06%; in assay [9], 10.3%; in [10], -4.35%.
As for `c1ccc(-c2nc3n(c2-c2ccc4c(c2)OCO4)CCC3)nc1`, the inhibition in [1] is 0.6%; in assay [2] it was 1.92%; in [3], 1.45%; in [4] it was -2.56%; in assay [5], -2.85%; in [6], -0.11%. In addition, the inhibition in [7] was 1.96%; in assay [8], 4.05%; in assay [9], 2.75%; in [10] it was 1.03%.
Take `CN(C)CCOc1ccc(-c2nc(-c3ccncc3)c(-c3ccc4c(c3)CC/C4=N\O)[nH]2)cc1`: the inhibition in assay [1] came to 2.29%; in [2], 2.36%; in assay [3] it was 6.66%; in [4], 1.49%; in assay [5], 0.74%; in assay [6], 2.42%. For the same compound, the inhibition in assay [7] came to 3.57%; in assay [8], 6.96%; in assay [9], 9.28%; in assay [10], 5.22%.
Consider `Cc1cccc2c1NC(=O)/C2=N\Nc1ccc(S(N)(=O)=O)cc1`, for which the inhibition in [1] worked out at 0.35%; in assay [2] it was 3.72%; in [3], 1.46%; in assay [4], 2.85%; in assay [5], 3.42%; in assay [6], 4.1%. Further, the inhibition turned out to be 3.43% in assay [7], 6.06% in [8], 7.18% in [9] and 7.03% in assay [10].
As to `CCNC(=O)O[C@H]1CN[C@H](C#Cc2cc3ncnc(Nc4ccc(OCc5cccc(F)c5)c(Cl)c4)c3s2)C1`, the inhibition came out at 10.6% in assay [1]; 2.62% in assay [2]; 4.48% in [3]; 3.3% in assay [4]; 2.25% in [5]; 6.99% in [6]. Also, the inhibition was 4.34% in [7], 8.98% in assay [8], 6.16% in assay [9] and 8.39% in [10].
Consider `COc1ccc2[nH]c3c4[nH]c5ccc(OC)cc5c4c4c(c3c2c1)C(=O)NC4=O`, for which the inhibition in [1] was found to be 17.9%; in [2] it was 9.7%; in assay [3], 53.1%; in assay [4], 2.52%; in [5], 0.85%; in assay [6] it was 5.78%. Besides, the inhibition in assay [7] was 6.32%; in [8] it was 10.1%; in [9], 22.6%; in assay [10] it was 10.7%.
With `COc1cccc(-n2ncc3c(N/N=C/c4ccc(F)cc4)ncnc32)c1`, the inhibition in [1] came out at 3.89%; in [2] it was 1.74%; in assay [3] it was 1.29%; in [4], 4.28%; in assay [5] it was 5.62%; in assay [6], 4.05%. Besides, the inhibition in [7] worked out at 4.06%; in assay [8], 7.96%; in [9], 15.7%; in assay [10], 5.53%.
Take `NC(=O)c1sc(-n2cnc3ccc(C(F)(F)F)cc32)cc1OCc1ccccc1Br`: the inhibition in assay [1] is 4.07%; in assay [2] it was -0.44%; in assay [3], 3.88%; in assay [4] it was -2.06%; in assay [5], -1.67%; in assay [6], 2.19%. In addition, the inhibition amounted to 5.58% in assay [7], 10.1% in assay [8], 8.59% in assay [9] and 5.67% in [10].
As for `COC(=O)Nc1nc2ccc(Oc3ccc(NC(=O)Nc4cccc(Cl)c4)cc3)cc2[nH]1`, the inhibition is -0.68% in assay [1]; -2.96% in [2]; 0.71% in [3]; 7.68% in [4]; 41.2% in assay [5]; 4.1% in assay [6]. Besides, the inhibition is 8.5% in assay [7], 22.3% in assay [8], 62.9% in assay [9] and 36.9% in assay [10].
In the case of `COc1ccc(CNC(=O)c2ccc(-c3cc(-c4nnc(C)o4)ccc3C)cc2)cc1`, the inhibition in assay [1] was 5.47%; in assay [2], 3.26%; in assay [3], 3.61%; in assay [4] it was 2.44%; in assay [5] it was 2.41%; in [6], 1.41%. Further, the inhibition came out at 4.21% in assay [7], 5.67% in assay [8], 15.7% in assay [9] and 7.58% in assay [10].
As for `N#Cc1c(NC(=O)c2ccc(F)cc2)sc2c1CCCC2`, the inhibition in [1] was -0.08%; in assay [2], -2.24%; in assay [3], 0.47%; in [4] it was -2.58%; in assay [5] it was -2.61%; in assay [6], 1.47%. Further, the inhibition was 2.8% in assay [7], 4.24% in assay [8], 2.26% in [9] and 2.69% in assay [10].
For `CCn1c(-c2nonc2N)nc2c(C#CC(C)(C)O)nc(OC[C@H](N)c3ccccc3)cc21`, the inhibition in [1] is 4.71%; in assay [2], 0.92%; in [3] it was 2.55%; in assay [4], 0.4%; in assay [5], -0.31%; in [6], 2.11%. The inhibition in [7] was 1.87%; in assay [8] it was 5.06%; in assay [9], 4.87%; in assay [10], 0.04%.
For the compound `CCn1c(-c2nonc2N)nc2cnc(Oc3cccc(NC(=O)c4ccc(N(C)C)cc4)c3)cc21`, the inhibition in assay [1] is 0.52%; in assay [2], -1.54%; in assay [3], -0.4%; in assay [4], -2.08%; in [5], -3.39%; in [6], 2.26%. Besides, the inhibition was 4.01% in assay [7], 4.68% in assay [8], -0.31% in assay [9] and 5.07% in assay [10].
